# Measured values from the supplement of paper PMC8728848.
# The sample as a whole holds a higher share of the strongest signals than the screen did.
# B1: GALT1 615 (Arabidopsis thaliana), Q8L7F9 (protein)
# chain: DPMRGSHHHHHHGMASMTGGQQMGRDLYDDDDKSRLQKPYITAAASVVVTPNTTLPMEWLRITLPDFMKEARNTQEAISGDDIAVVSGLFVEQNVSKEEREPLLTWNRLESLVDNAQSLVNGVDAIKEAGIVWESLVSAVEAKKLVDVNENQTRKGKEELCPQFLSKMNATEADGSSLKLQIPCGLTQGSSITVIGIPDGLVGSFRIDLTGQPLPGEPDPPIIVHYNVRLLGDKSTEDPVIVQNSWTASQDWGAEERCPKFDPDMNKKVDDLDECNKMVGGEINRTSSTSLQSNTSRGVPVAREASKHEKYFPFKQGFLSVATLRVGTEGMQMTVDGKHITSFAFRDTLEPWLVSEIRITGDFRLISILA
# B2: CTLX (Homo sapiens), Q6UXS0 (protein)
# chain: SLCPLFWMEFKGHCYRFFPLNKTWAEADLYCSEFSVGRKSAKLASIHSWEENVFVYDLVNSCVPGIPADVWTGLHDHRQEGQFEWTDGSSYDYSYWDGSQPDDGVHADPEEEDCVQIWYRPTSALRSWNDNTCSRKFPFVCKIPSLTIH
# What was measured:
# Assay in all cases: glycan array binding signal (z-score within array); higher = stronger binding
# Conditions in all cases: glycan notation: IUPAC condensed, linker removed
# [1] = target: Fuc(a1-2)Gal(b1-3)GalNAc(b1-3)Gal
# Procedure, shortened: (§1)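 Arrays were curated from the Consortium for Functional Glycomics database, 3228 in total, and kept only where the protein sequence was available. Binding is expressed as a within-array Z-score. This score was averaged across arrays of the same protein sequence at different concentrations or buffers and across linkers, and negative values can be read as non-binding.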
# [2] = target: Fuc(a1-2)Gal(b1-4)GlcNAc
# Procedure, shortened: as §1
# [3] = target: Fuc(a1-2)Gal(b1-4)[Fuc(a1-3)]GlcNAc
# Procedure, shortened: as §1
# [4] = target: Fuc(a1-2)Gal(b1-4)[Fuc(a1-3)]GlcNAc(b1-3)Gal(b1-4)[Fuc(a1-3)]GlcNAc(b1-3)Gal(b1-4)[Fuc(a1-3)]GlcNAc
# Procedure, shortened: as §1
# [5] = target: Fuc(a1-2)[GalNAc(a1-3)]Gal(b1-4)[Fuc(a1-3)]GlcNAc
# Procedure, shortened: as §1
# [6] = target: Gal(b1-3)GalNAc(b1-4)Gal(b1-4)Glc
# Procedure, shortened: as §1
# [7] = target: Gal(b1-3)GlcNAc(b1-3)Gal(b1-3)GlcNAc
# Procedure, shortened: as §1
# [8] = target: Gal(b1-4)GlcNAc(b1-2)Man(a1-3)Man(b1-4)GlcNAc(b1-4)GlcNAc
# Procedure, shortened: as §1
# [9] = target: Gal(b1-4)GlcNAc(b1-2)Man(a1-3)[Gal(b1-4)GlcNAc(b1-2)Man(a1-6)]Man(b1-4)GlcNAc(b1-4)GlcNAc
# Procedure, shortened: as §1
# [10] = target: Gal(b1-4)GlcNAc(b1-6)GalNAc
# Procedure, shortened: as §1
# [11] = target: Gal3S(b1-4)GlcNAc
# Procedure, shortened: as §1
# [12] = target: Gal3S(b1-4)GlcNAc6S
# Procedure, shortened: as §1
# [13] = target: Gal6S(b1-4)GlcNAc6S
# Procedure, shortened: as §1
# [14] = target: Glc(a1-4)Glc
# Procedure, shortened: as §1
# [15] = target: GlcNAc(a1-4)Gal(b1-4)GalNAc
# Procedure, shortened: as §1
# [16] = target: GlcNAc(a1-4)Gal(b1-4)GlcNAc(b1-3)Gal(b1-4)GlcNAc
# Procedure, shortened: as §1
# [17] = target: GlcNAc(b1-2)Man(a1-3)[GlcNAc(b1-2)Man(a1-6)]Man(b1-4)GlcNAc(b1-4)[Fuc(a1-6)]GlcNAc
# Procedure, shortened: as §1
# [18] = target: GlcNAc(b1-3)GalNAc
# Procedure, shortened: as §1
# [19] = target: GlcNAc(b1-3)[GlcNAc(b1-6)]Gal(b1-4)GlcNAc
# Procedure, shortened: as §1
# [20] = target: Kdn(a2-3)Gal(b1-3)GalNAc
# Procedure, shortened: as §1
# [21] = target: Man(a1-2)Man(a1-6)[Man(a1-3)]Man(a1-6)[Man(a1-2)Man(a1-2)Man(a1-3)]Man(b1-4)GlcNAc(b1-4)GlcNAc
# Procedure, shortened: as §1
# [22] = target: Neu5Ac(a2-3)Gal(b1-3)GlcNAc6S
# Procedure, shortened: as §1
# [23] = target: Neu5Ac(a2-3)Gal(b1-4)GlcNAc(b1-6)[Neu5Ac(a2-3)Gal(b1-3)]GalNAc
# Procedure, shortened: as §1
# [24] = target: Neu5Ac(a2-3)Gal(b1-4)GlcNAc6S
# Procedure, shortened: as §1
# [25] = target: Neu5Ac(a2-3)Gal(b1-4)[Fuc(a1-3)]GlcNAc(b1-3)Gal(b1-4)GlcNAc
# Procedure, shortened: as §1
# [26] = target: Neu5Gc(b2-6)Gal(b1-4)GlcNAc
# Procedure, shortened: as §1
# [27] = target: Fuc(a1-2)Gal(b1-4)[Fuc(a1-3)]GlcNAc(b1-2)Man(a1-3)[Fuc(a1-2)Gal(b1-4)[Fuc(a1-3)]GlcNAc(b1-2)Man(a1-6)]Man(b1-4)GlcNAc(b1-4)GlcNAc
# Procedure, shortened: as §1
# [28] = target: Fuc(a1-3)[Gal3S(b1-4)]Glc6S
# Procedure, shortened: as §1
# [29] = target: Gal(a1-3)Gal(b1-4)Glc
# Procedure, shortened: as §1
# [30] = target: Gal(a1-3)GalNAc
# Procedure, shortened: as §1
# [31] = target: Gal(b1-3)GalNAc
# Procedure, shortened: as §1
# [32] = target: Gal(b1-3)[Fuc(a1-4)]GlcNAc(b1-2)Man(a1-3)[Gal(b1-3)[Fuc(a1-4)]GlcNAc(b1-2)Man(a1-6)]Man(b1-4)GlcNAc(b1-4)GlcNAc
# Procedure, shortened: as §1
# [33] = target: Gal(b1-4)GlcNAc(b1-3)Gal(b1-4)GlcNAc(b1-3)Gal(b1-4)GlcNAc
# Procedure, shortened: as §1
# [34] = target: Gal3S(b1-4)[Fuc(a1-3)]Glc
# Procedure, shortened: as §1
# [35] = target: GalNAc(a1-3)GalNAc
# Procedure, shortened: as §1
# [36] = target: GalNAc(b1-3)GalNAc
# Procedure, shortened: as §1
# [37] = target: GalNAc(b1-4)GlcNAc(b1-2)Man(a1-3)[GalNAc(b1-4)GlcNAc(b1-2)Man(a1-6)]Man(b1-4)GlcNAc(b1-4)GlcNAc
# Procedure, shortened: as §1
# [38] = target: GlcA(b1-3)GlcNAc
# Procedure, shortened: as §1
# [39] = target: GlcNAc(a1-3)Gal(b1-4)GlcNAc
# Procedure, shortened: as §1
# [40] = target: GlcNAc(a1-4)Gal(b1-3)GlcNAc
# Procedure, shortened: as §1
# [41] = target: GlcNAc(b1-2)Gal(b1-3)GalNAc
# Procedure, shortened: as §1
# [42] = target: GlcNAc(b1-3)Gal(b1-3)GalNAc
# Procedure, shortened: as §1
# [43] = target: GlcNAc(b1-3)[GlcNAc(b1-4)][GlcNAc(b1-6)]GlcNAc
# Procedure, shortened: as §1
# [44] = target: Man(a1-2)Man(a1-3)[Man(a1-6)]Man(a1-6)[Man(a1-2)Man(a1-3)]Man(b1-4)GlcNAc(b1-4)GlcNAc
# Procedure, shortened: as §1
# [45] = target: Neu5Ac(a2-3)Gal
# Procedure, shortened: as §1
# [46] = target: Neu5Ac(a2-3)Gal(b1-3)[Neu5Ac(a2-6)]GalNAc
# Procedure, shortened: as §1
# [47] = target: Neu5Ac(a2-3)Gal(b1-4)GlcNAc(b1-3)Gal(b1-4)[Fuc(a1-3)]GlcNAc
# Procedure, shortened: as §1
# [48] = target: Neu5Ac(a2-3)Gal(b1-4)[Fuc(a1-3)]GlcNAc(b1-6)[Gal(b1-3)]GalNAc
# Procedure, shortened: as §1
# [49] = target: Neu5Ac(a2-3)[GalNAc(b1-4)]Gal(b1-4)GlcNAc
# Procedure, shortened: as §1
# [50] = target: Neu5Ac(a2-8)Neu5Ac(a2-8)Neu5Ac(a2-3)[GalNAc(b1-4)]Gal(b1-4)Glc
# Procedure, shortened: as §1
# [51] = target: Neu5Gc(a2-6)GalNAc
# Procedure, shortened: as §1
binder,measurement,setting,value
B1,glycan array binding signal (z-score),[1],8.63
same,glycan array binding signal (z-score),[2],-0.374
same,glycan array binding signal (z-score),[3],4.77
same,glycan array binding signal (z-score),[4],1.95
same,glycan array binding signal (z-score),[5],1.82
same,glycan array binding signal (z-score),[6],-0.508
same,glycan array binding signal (z-score),[7],-0.271
same,glycan array binding signal (z-score),[8],-0.484
same,glycan array binding signal (z-score),[9],0.081
same,glycan array binding signal (z-score),[10],-0.439
same,glycan array binding signal (z-score),[11],-0.208
same,glycan array binding signal (z-score),[12],-0.044
same,glycan array binding signal (z-score),[13],-0.309
same,glycan array binding signal (z-score),[14],3.74
same,glycan array binding signal (z-score),[15],8
same,glycan array binding signal (z-score),[16],-0.46
same,glycan array binding signal (z-score),[17],6.45
same,glycan array binding signal (z-score),[18],-0.386
same,glycan array binding signal (z-score),[19],-0.348
same,glycan array binding signal (z-score),[20],-0.772
same,glycan array binding signal (z-score),[21],-0.415
same,glycan array binding signal (z-score),[22],-0.079
same,glycan array binding signal (z-score),[23],-0.225
same,glycan array binding signal (z-score),[24],-0.078
same,glycan array binding signal (z-score),[25],0.904
same,glycan array binding signal (z-score),[26],-0.419
B2,glycan array binding signal (z-score),[1],0.292
same,glycan array binding signal (z-score),[27],3.01
same,glycan array binding signal (z-score),[28],5.87
same,glycan array binding signal (z-score),[29],1.11
same,glycan array binding signal (z-score),[30],-1.04
same,glycan array binding signal (z-score),[31],0.235
same,glycan array binding signal (z-score),[32],4.2
same,glycan array binding signal (z-score),[33],-0.836
same,glycan array binding signal (z-score),[34],-0.137
same,glycan array binding signal (z-score),[35],-0.619
same,glycan array binding signal (z-score),[36],-0.421
same,glycan array binding signal (z-score),[37],0.305
same,glycan array binding signal (z-score),[38],0.103
same,glycan array binding signal (z-score),[39],-0.363
same,glycan array binding signal (z-score),[40],3.54
same,glycan array binding signal (z-score),[41],-0.988
same,glycan array binding signal (z-score),[42],4.33
same,glycan array binding signal (z-score),[43],-0.646
same,glycan array binding signal (z-score),[44],-0.346
same,glycan array binding signal (z-score),[45],-0.528
same,glycan array binding signal (z-score),[46],0.498
same,glycan array binding signal (z-score),[47],-0.47
same,glycan array binding signal (z-score),[48],4
same,glycan array binding signal (z-score),[49],-0.041
same,glycan array binding signal (z-score),[50],-1.09
same,glycan array binding signal (z-score),[51],-0.736
